Records with an inconclusive call do not appear. Activity calls are given as the source filed them. Unless noted, calls come from the whole dose curve; as a rule, active = well fitted curve in the direction sought with a large enough effect in the repeat runs; inconclusive = weak or mixed curves; inactive = no such curve, though single readings can be large; an effect the other way counts as inactive or inconclusive.
Tests used:
[1] = qHTS assay to identify small molecule agonists of the estrogen related receptor (ERR) signaling pathway from Tox21 library (AID 1224849; calls by dose curve; note: nearly all actives have a fitted effect of over 15% in size)
Procedure, shortened: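 Six hours post-seeding at 37 C/5% CO2, ERR cells receive DMSO-solubilised compounds; after 18 h at 37 C, ONE-Glo reagent is applied and luminescence recorded.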

[2] = qHTS RealTime-Glo MT Cell Viability Assay in HepG2 cells - 24 hour (AID 1224867); note: nearly all actives have a fitted effect of over 50% in size
Procedure, shortened: (§1)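 Compound treatment began 5 h after plating HepG2 cells (600/well) with NanoLuc luciferase and prosubstrate. Plates stayed at 37 C for 40 h; luminescence was captured at six time points, 0 h through 40 h.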

[3] = qHTS RealTime-Glo MT Cell Viability Assay in HEK293 cells - 32 hour (AID 1224868); note: nearly all actives have a fitted effect of over 50% in size; note: potency is the fitted concentration of half-maximal effect
Procedure, shortened: (§2)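 Quantitative high-throughput screen of the Tox21 10K library in HEK293: cells and RealTime-Glo reagents plated together, compound added at 5 h, luminescence monitored through 40 h at 37 C.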

[4] = A CellTox Green Cytotoxicity Assay to monitor cytotoxicity in HEK293 cells - 0 hour (AID 1224869); note: nearly all actives have a fitted effect of over 50% in size
Procedure, shortened: (§3)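 Seeding of HEK293 cells together with cytotoxicity dye preceded a 5 h incubation at 37 C/5% CO2. Test compounds in DMSO were then added and fluorescence monitored across 40 h.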

[5] = qHTS RealTime-Glo MT Cell Viability Assay in HEK293 cells - 16 hour (AID 1224872); note: nearly all actives have a fitted effect of over 50% in size; note: potency is the fitted concentration of half-maximal effect
Procedure, shortened: as §2

[6] = qHTS RealTime-Glo MT Cell Viability Assay in HepG2 cells - 8 hour (AID 1224873); note: nearly all actives have a fitted effect of over 55% in size
Procedure, shortened: (§4)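 HepG2 cells (600/well) mixed with RealTime-Glo MT reagent, settled 5 h at 37 C/5% CO2 before compound addition. Nonlytic NanoLuc luminescence from viable-cell prosubstrate reduction read repeatedly during 40 h treatment at 37 C.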

[7] = qHTS RealTime-Glo MT Cell Viability Assay in HEK293 cells - 40 hour (AID 1224874); conditions: RealTime-Glo luminescence; max response: active compounds read low; note: nearly all actives have a fitted effect of over 50% in size; note: potency is the fitted concentration of half-maximal effect
Procedure, shortened: (§5)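 Tox21 screen in HEK293 using RealTime-Glo MT chemistry, with cells and reagent co-dispensed. Luminescence proportional to viable cell number was captured at intervals during 40 h compound exposure at 37 C.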

[8] = A CellTox Green Cytotoxicity Assay to monitor cytotoxicity in HepG2 cells - 16 hour (AID 1224876); note: nearly all actives have a fitted effect of over 45% in size; note: potency is the fitted concentration of half-maximal effect
Procedure, shortened: (§6)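 Nonlytic assay: viable cells exclude the dye, so fluorescence scales with cell death. HepG2 at 600 cells/well, compounds added after 5 h, signal read across 40 h.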

[9] = qHTS RealTime-Glo MT Cell Viability Assay in HepG2 cells - 32 hour (AID 1224877); note: nearly all actives have a fitted effect of over 55% in size
Procedure, shortened: as §1

[10] = A CellTox Green Cytotoxicity Assay to monitor cytotoxicity in HepG2 cells - 24 hour (AID 1224878); note: nearly all actives have a fitted effect of over 45% in size; note: potency is the fitted concentration of half-maximal effect
Procedure, shortened: as §6

[11] = qHTS RealTime-Glo MT Cell Viability Assay in HEK293 cells - 0 hour (AID 1224880); note: top concentration of the series differs between compounds; nearly all actives have a fitted effect of over 45% in size
Procedure, shortened: as §5

[12] = A CellTox Green Cytotoxicity Assay to monitor cytotoxicity in HepG2 cells - 0 hour (AID 1224882); note: nearly all actives have a fitted effect of over 35% in size
Procedure, shortened: as §6

[13] = A CellTox Green Cytotoxicity Assay to monitor cytotoxicity in HepG2 cells - 32 hour (AID 1224883); note: nearly all actives have a fitted effect of over 50% in size; note: potency is the fitted concentration of half-maximal effect
Procedure, shortened: as §6

[14] = qHTS RealTime-Glo MT Cell Viability Assay in HepG2 cells - 16 hour (AID 1224885); note: nearly all actives have a fitted effect of over 50% in size
Procedure, shortened: as §1

[15] = qHTS RealTime-Glo MT Cell Viability Assay in HepG2 cells - 40 hour (AID 1224870); note: nearly all actives have a fitted effect of over 50% in size
Procedure, shortened: as §4

[16] = A CellTox Green Cytotoxicity Assay to monitor cytotoxicity in HEK293 cells - 40 hour (AID 1224871); note: nearly all actives have a fitted effect of over 45% in size
Procedure, shortened: as §3

[17] = A CellTox Green Cytotoxicity Assay to monitor cytotoxicity in HEK293 cells - 24 hour (AID 1224875)
Procedure, shortened: as §3

[18] = A CellTox Green Cytotoxicity Assay to monitor cytotoxicity in HepG2 cells - 40 hour (AID 1224879); note: nearly all actives have a fitted effect of over 40% in size; note: potency is the fitted concentration of half-maximal effect
Procedure, shortened: as §6

[19] = A CellTox Green Cytotoxicity Assay to monitor cytotoxicity in HEK293 cells - 32 hour (AID 1224881); note: nearly all actives have a fitted effect of over 40% in size
Procedure, shortened: as §3

[20] = A CellTox Green Cytotoxicity Assay to monitor cytotoxicity in HEK293 cells - 8 hour (AID 1224884); note: nearly all actives have a fitted effect of over 35% in size
Procedure, shortened: as §3
% is set by controls: 0 for no effect and ±100 for the full control effect.

CCCCCCCCCCCCCCCCCCN(C)C
inactive: outcome [1] | outcome [2] | Potency [3] | Potency [4] | Potency [5] | outcome [6] | max response [7] 0.677% | Potency [8] | outcome [9] | Potency [10] | outcome [11] | Potency [12] | Potency [13] | outcome [14]

C=C(C)C(=O)OC
inactive: outcome [1] | outcome [2] | Potency [3] | outcome [15] | Potency [16] | Potency [5] | outcome [6] | max response [7] -13.6% | Potency [17] | outcome [9] | Potency [10] | Potency [18] | outcome [11] | Potency [19] | Potency [12] | Potency [13] | Potency [20] | outcome [14]

CN(C1CCCCC1)S(=O)(=O)c1ccccc1N
inactive: outcome [1] | outcome [2] | Potency [4] | outcome [15] | outcome [6] | Potency [17] | Potency [8] | outcome [9] | Potency [10] | Potency [18] | outcome [11] | Potency [19] | Potency [12] | Potency [13]

COc1cccc2sc(N)nc12
inactive: outcome [1] | outcome [2] | Potency [3] | Potency [4] | Potency [16] | Potency [5] | outcome [6] | max response [7] -6.71% | Potency [17] | Potency [8] | outcome [9] | outcome [11] | Potency [19] | Potency [12] | Potency [13] | Potency [20] | outcome [14]

CC(=O)OC[C@H]1O[C@@H](OC(C)=O)[C@H](OC(C)=O)[C@@H]1OC(C)=O
inactive: outcome [1] | outcome [2] | Potency [3] | outcome [15] | Potency [16] | Potency [5] | outcome [6] | max response [7] 5.33% | Potency [17] | Potency [8] | outcome [9] | Potency [10] | outcome [11] | Potency [19] | Potency [12] | Potency [13] | Potency [20] | outcome [14]

NC(=O)NNC(N)=O
inactive: outcome [1] | outcome [2] | Potency [3] | Potency [4] | Potency [16] | Potency [5] | outcome [6] | max response [7] 19.6% | Potency [17] | Potency [8] | outcome [9] | Potency [18] | outcome [11] | Potency [19] | Potency [13] | Potency [20] | outcome [14]

Cc1cccc(Nc2ccncc2S(=O)(=O)NC(=O)NC(C)C)c1
inactive: outcome [1] | outcome [2] | Potency [3] | Potency [4] | outcome [15] | Potency [5] | outcome [6] | max response [7] -1.39% | Potency [17] | outcome [11] | Potency [19] | Potency [12] | Potency [13] | Potency [20] | outcome [14]

CC1CCC(C(C)(C)S)C(=O)C1 (configuration not stated)
inactive: outcome [1] | outcome [2] | Potency [4] | Potency [16] | outcome [6] | Potency [17] | Potency [8] | outcome [9] | Potency [10] | Potency [18] | outcome [11] | Potency [19] | Potency [12] | Potency [13] | Potency [20]
active: Potency [3] 3.09 µM | Potency [5] 6.92 µM | Potency [7] 3.09 µM

CCc1nccnc1C
inactive: outcome [1] | outcome [2] | Potency [3] | Potency [4] | Potency [16] | Potency [5] | outcome [6] | max response [7] 6.93% | Potency [17] | outcome [9] | Potency [10] | outcome [11] | Potency [19] | Potency [12] | Potency [13] | Potency [20] | outcome [14]

NC(=O)C1(N2CCCCC2)CCN(CCCC(=O)c2ccc(F)cc2)CC1
inactive: outcome [1] | outcome [2] | Potency [3] | outcome [15] | Potency [16] | Potency [5] | outcome [6] | max response [7] -22.3% | Potency [17] | Potency [8] | outcome [11] | Potency [19] | Potency [12] | Potency [13] | Potency [20] | outcome [14]

COc1cc(C=O)ccc1OC(=O)C(C)C
inactive: outcome [1] | outcome [2] | Potency [3] | outcome [15] | Potency [16] | Potency [5] | outcome [6] | max response [7] -2% | Potency [17] | outcome [9] | Potency [10] | outcome [11] | Potency [19] | Potency [12] | Potency [13] | Potency [20] | outcome [14]

CCCCCCCCCCCCCCCC(=O)NCCO
inactive: outcome [1] | outcome [2] | Potency [3] | Potency [4] | outcome [15] | Potency [5] | outcome [6] | max response [7] -2.85% | Potency [17] | outcome [9] | outcome [11] | Potency [19] | Potency [20] | outcome [14]
active: Potency [8] 8.49 µM | Potency [10] 8.49 µM | Potency [18] 8.49 µM | Potency [13] 9.52 µM

O=S(=O)(O)c1cc(O)ccc1O
inactive: outcome [1] | outcome [2] | Potency [3] | outcome [15] | Potency [16] | Potency [5] | outcome [6] | max response [7] 9.53% | Potency [17] | outcome [9] | outcome [11] | Potency [19] | Potency [20] | outcome [14]

C[CH2][Ge]([Cl])([CH2]C)[CH2]C
inactive: outcome [1] | outcome [2] | Potency [3] | Potency [4] | Potency [16] | Potency [5] | outcome [6] | max response [7] 1.99% | Potency [17] | Potency [8] | outcome [9] | Potency [10] | Potency [18] | outcome [11] | Potency [19] | Potency [12] | Potency [13] | Potency [20] | outcome [14]

CCCOC(=O)CCCCC(=O)OCCC
inactive: outcome [1] | outcome [2] | Potency [3] | Potency [4] | outcome [15] | Potency [5] | outcome [6] | max response [7] -4.84% | Potency [17] | outcome [9] | Potency [10] | Potency [18] | outcome [11] | Potency [19] | Potency [12] | Potency [13] | Potency [20]

Cc1cccc(NC(=S)N(C)C)c1
inactive: outcome [1] | outcome [2] | Potency [3] | Potency [4] | outcome [15] | Potency [5] | outcome [6] | Potency [17] | Potency [8] | outcome [9] | Potency [10] | Potency [18] | outcome [11] | Potency [19] | Potency [12] | Potency [13] | Potency [20] | outcome [14]

From PubChem BioAssay (Tox21)
